Compounds without any hit were thinned out: in the full panel of roughly 83,000, 20% have a hit.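 Interpretation: 100, growth as untreated; towards 0, rising growth inhibition; 0, no net growth; 0 to -100, cell death. Compounds scoring below 10 were considered active.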 Activity calls are given as the source filed them.
The molecules below were run on K-562 leukemia (assay: NCI-60 one-dose screen, 48 h (100 = growth as untreated, 0 = no growth, -100 = all killed)). Conditions: 10 µM unless noted.
With COc1ccc(-c2nn(-c3ccccc3)cc2/C=C/C(=O)c2ccc(NC(=O)CCCCCCC(=O)NO)cc2)cc1 the growth was 84.6% (inactive).
With O=C(NCCCNc1cc(-c2cn(-c3ccccc3)nc2-c2cccc(O)c2)ccn1)Nc1cccc(C(F)(F)F)c1 the growth was 13.3% (inactive).
With Cc1[nH]nc2ccc(-c3nc4cnc(N5CCN(C)CC5)cn4c3Nc3ccc(F)cc3Br)cc12 the growth was 5.31% (active).
In the case of O=C(/C=C/c1cccc(O)c1)c1ccc(O)cc1, the growth is reported as 23.2% (inactive).
For C#Cc1ccc(NC(=O)c2ccc(/C=C/C(=O)c3nccn3C)cc2)c(F)c1, the growth was 12% (inactive).
O=C(Nc1ccc(F)cc1)c1cc(-c2ccc(F)cc2F)ccc1O was tested, and the growth was 15.4% (inactive).
In the case of Oc1ccc(CSc2nnc(-c3ccc(Oc4ccccc4)cc3)o2)c2cccnc12, the growth is reported as 9.13% (active).
For Cc1ccc(NC(=O)c2ccc(CN3CCN(C)CC3)c(C(F)(F)F)c2)cc1Oc1ccc(-c2[nH]nc3ncnc(N)c23)cc1, the growth was 2.49% (active).
In the case of N#Cc1c(NC(=O)c2ccccc2C(F)(F)F)sc2c1CCC(=O)C2, the growth is reported as 10.9% (inactive).
In the case of CCN(CC)c1ccc2cc(C(=O)NCCOCCOCCOCCn3cc(CCC(=O)Nc4ccc(C(=O)c5ccc(NC(=O)OC(C)(C)C)cc5)cc4)nn3)c(=O)oc2c1, the growth is reported as 38.3% (inactive).
In the case of CS(=O)(=O)c1ccc(-c2nn(-c3ccccc3)cc2/C=N/NC(=O)c2ccncc2)cc1, the growth is reported as 62.5% (inactive).
With Cc1ccc(S(=O)(=O)N/N=C/c2cn(-c3ccc(F)cc3)nc2-c2ccc(S(C)(=O)=O)cc2)cc1 the growth was 102% (inactive).
